# Tau FP inhib = blocks human tau fibril formation measured by polarization; P10636; K18 P301L tau heparin fibrillization, Alexa594 FP, 6 h; Potency, µM (top dose mostly 57.7 µM), for inactives: at the top dose activity, negative = inhibition, most hits filed as inhibitors; actives 0.39% (n = 280,000); AID 1468; also: potency is read from the fitted curve at half-maximal effect; nearly all actives have a fitted effect of over 55% in size
# Target sequence (P10636 561-689 P618L limits assumed): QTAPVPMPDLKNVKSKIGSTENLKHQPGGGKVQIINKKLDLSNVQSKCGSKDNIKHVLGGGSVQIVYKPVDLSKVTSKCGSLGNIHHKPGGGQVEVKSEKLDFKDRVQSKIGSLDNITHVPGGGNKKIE
#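 Read-out: fluorescence polarization of Alexa 594-labeled tau (0.24 uM), 555 nm excitation, 632 nm emission. Mixtures held 15 uM unlabeled K18 P301L, compound and 20 uM heparin, pH 7 acetate buffer, incubated 6 hr at 37 C.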
# Tau fluor counter = counter-screen for tau fibril formation inhibitors | tau K18 P301L Alexa594 fluorescence, heparin fibrillization | Potency, µM (highest dose often 57.7 µM), for the others: at the highest dose activity change, negative = decrease | actives 0.93% (n = 280,000); also: potency is read from the fitted curve at half-maximal effect; nearly all actives have a fitted effect of over 55% in size
#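 Human K18 P301L tau (15 uM unlabeled plus 0.24 uM Alexa 594-labeled, final) in 100 mM sodium acetate pH 7 was mixed with compound and 20 uM heparin and incubated 6 hr at 37 C.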
# Sfp PPTase inh = Sfp phosphopantetheinyl transferase inhibition. Biochemical Sfp PPTase activity, qHTS. Potency, µM, for the others: largest response in the series, negative = inhibition, usual class: inhibitors. actives 3.5% (n = 310,000). AID 1490;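 also: the enzyme is Sfp with the accession as filed and its product quenches rhodamine fluorescence; potency is read from the fitted curve at half-maximal effect; 0% = enzyme reaction without inhibitor and -100% = no enzyme wells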
#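 Fluorescence-quenching assay with 15 nM Sfp, 5 uM rhodamine-CoA and 12.5 uM BHQ-2-labelled ybbR peptide in pH 7.6 Hepes/MgCl2 buffer. Enzyme was pre-incubated with compound for 15 min at room temperature. Rate was taken from the 30-min fluorescence change (525/598 nm).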
# FBPA coupling cs = coupling enzyme interference in Giardia aldolase counter-screen | actives 0.67% (n = 290,000) | activity change, negative = inhibition, % at 58.2 µM, hits read low | coupling enzyme system counterscreen, AmpLite Red fluorescence | AID 2472; in the data active = activity change below about -30%
#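 Counterscreen of the coupled detection system alone, without aldolase: glyceraldehyde-3-phosphate coupling enzymes plus AmpLite Red readout. Compounds at 57.5 uM final, 10 min RT preincubation, 20 min RT reaction, fluorescence 525/598 nm.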
# G9a inh = inhibitors of human histone lysine methyltransferase G9a; Q96KQ7; G9a H3K9 monomethylation, AlphaScreen, 2 h; Potency, µM (doses to about 102 µM), without a hit: at the top dose activity, negative = inhibition, usual class: inhibitors; actives 8.8% (n = 350,000); AID 504332; also: potency is read from the fitted curve at half-maximal effect; nearly all actives have a fitted effect of over 75% in size
# Target sequence (Q96KQ7 913-1193 limits assumed): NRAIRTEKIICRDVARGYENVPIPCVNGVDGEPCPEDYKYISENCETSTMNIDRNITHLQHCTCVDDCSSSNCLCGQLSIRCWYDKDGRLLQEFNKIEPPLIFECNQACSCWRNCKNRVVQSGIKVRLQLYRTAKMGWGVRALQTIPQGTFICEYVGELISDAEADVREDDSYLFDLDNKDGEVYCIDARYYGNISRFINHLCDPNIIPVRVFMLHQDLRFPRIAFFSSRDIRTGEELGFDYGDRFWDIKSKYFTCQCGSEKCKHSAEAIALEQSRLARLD
#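 Step 1: enzyme (final 20 nM) with compound, 15 min RT. Step 2: substrate peptide 500 nM and SAM 20 uM, 2 h RT. Step 3: anti-H3K9me1 antibody and AlphaScreen beads, 10 min, then plate read.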
# Tau fibril ThT = inhibitors of human tau fibril formation, thioflavin T binding | AID 1460 | P10636 | recombinant tau K18 P301L (four-repeat tau fragment), heparin-induced fibrillization, ThT fluorescence | Potency, µM (series often up to 57.4 µM), without a hit: at the top dose activity, negative = inhibition, most hits filed as inhibitors | actives 2.1% (n = 270,000); also: potency is read from the fitted curve at half-maximal effect; nearly all actives have a fitted effect of over 55% in size
#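 In this qHTS, human K18 P301L tau is incubated with compound and heparin for 6 hr at 37 C, and Thioflavin T fluorescence then reports fibril load.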
# Sfp inh conf = confirmation of Bacillus subtilis Sfp PPTase inhibitors. Sfp PPTase enzymatic assay, qHTS titration. actives 79% (n = 380). shares compounds with Sfp PPTase inh. AID 2701. Potency, µM (series often up to 114 µM), without a hit: at the top dose activity change, negative = inhibition, usual class: inhibitors;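 also: potency is read from the fitted curve at half-maximal effect; plate controls were uninhibited Sfp reaction for no effect and no enzyme control for full effect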
# Target sequence (Q9F4F7 whole entry, looked up): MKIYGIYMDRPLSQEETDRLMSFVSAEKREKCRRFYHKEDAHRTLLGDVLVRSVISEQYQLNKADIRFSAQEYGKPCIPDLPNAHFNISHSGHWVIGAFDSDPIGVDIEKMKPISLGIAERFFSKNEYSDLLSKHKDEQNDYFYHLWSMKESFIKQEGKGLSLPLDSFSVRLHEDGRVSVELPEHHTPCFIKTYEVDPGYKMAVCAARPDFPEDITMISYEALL
# Sfp gel assay = Inhibits B. subtilis Sfp phosphopantetheinylation; shares compounds with Sfp PPTase inh; purified Sfp, gel-based phosphopantetheinylation read-out; Potency, µM, most hits filed as inhibitors; actives 20% (n = 210); AID 2707;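 active = potency below 100 µM; inconclusive = dose-dependent response but potency above 100 µM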;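 also: band intensities scaled against SCH202676 control wells before curve fitting; potency is an IC50 for inhibitors of Sfp transfer activity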
# Active calls of the source: *; i = inactive; ? = inconclusive; . = no result shown; ! = not active in a repeat; [ ] = dose if it differs, or a comment. A selection: hits, their analogues and other compounds. The true share with any hit is near 11%. Unless noted, calls follow the shape of the dose curve; as a rule, active = well fitted curve in the direction sought with a large enough effect; inconclusive = small, poorly fitted or top-dose-only effect, or another doubt; inactive = no such curve, though single readings can be large; an effect the other way counts as inactive or inconclusive. Unless noted, % is scaled to controls: 0 for no effect and ±100 for the full control effect.
SMILES,Tau FP inhib,Tau fluor counter,Sfp PPTase inh,FBPA coupling cs,G9a inh,Tau fibril ThT,Sfp inh conf,Sfp gel assay
O=C(CC(Nc1ccc(Cl)cc1)C(=O)O)c1ccccc1 (stereo not drawn),2.4%,-8.5%,7.08µM*,-0.4,2.24µM*,-7.4%,?,?
CCC(C)NC(=O)c1ccc2c(c1)N(Cc1ccccc1)C(=O)c1ccccc1S2 (stereo not drawn),1.5%,-8.0%,.,.,6.4%[59 µM],-1.2%,.,.
CCC1CCc2c(sc(NC(=O)c3cnccn3)c2C(N)=O)C1 (stereo not drawn),.,.,10µM*,1.6,3.55µM*,.,8.35µM*,.
O=C(COC(=O)c1cncc(Br)c1)NCc1ccco1,-6.3%,6.5%,12.6µM*,-10.4,-21.8%[0.0925 µM],5.8%,46.9µM*,i
COc1ccc(NC(=S)N(CCC(C)C)C2CCN(C(C)C)CC2)cc1Cl,.,.,3.98µM*,-46.5*,5.01µM*,.,1.87µM*,.
Cc1nonc1OCC(C)(COc1nonc1C)NC(=O)c1ccccc1,-1.5%,-1.4%,-5.1%,3.9,-8.2%[59 µM],-2.6%,.,.
CC(C)=NNc1nc2c(c(=O)n(C)c(=O)n2C)n1CCc1ccccc1,-3.6%,-28.4%,-17.9%,-7.7,?,?,.,.
Nn1c(=O)c2ccccc2n2c(SCc3ccc(C(F)(F)F)cc3)nnc12,5.5%,0.7%,44.7µM*,0.0,3.98µM*,-14.4%,?,i
Cc1cccc(N2CCC(N3CCN(C4CCCCC4)C(CCO)C3)CC2)c1C (stereo not drawn),-56.8%,-39.0%,10µM*,-10.3,15.8µM*,10µM*,-6.7%,i
O=C(Nc1nc2ccsc2c(=O)s1)c1ccc(F)cc1Cl,3.4%,-2.2%,12.6%,2.5,-7.7%,.,.,.
Clc1ccccc1-c1nnc2sc(CCc3ccccc3)nn12,-9.3%,-16.6%,12.6µM*,-0.3,4.47µM*,?,11.8µM*,.
O=C(CSc1ccccc1)Nc1nnc(COc2ccc(Cl)cc2)s1,?,?,14.1µM*,2.3,1.41µM*,28.2µM*,5.91µM*,.
CCOc1ccc(NC(=O)CCN2CCN(S(=O)(=O)c3cc(Cl)ccc3OC)CC2)cc1,?,-12.5%,8.0%,-2.5,?,-9.2%,.,.
CCOc1cc2c3c(c1)C(C)=CC(C)(C)N3C(=O)C2=O,-4.7%,-20.8%,14.3%,-0.7,?,?,.,.
COc1ccc2[nH]c(S(=O)Cc3ncc(C)c(OC)c3C)nc2n1 (stereo not drawn),.,.,44.7µM*,.,?,.,18.7µM*,.
Cc1ccc(NCc2ccc(O)c3ncccc23)cc1,-2.8%,-7.8%[2.34 µM],3.55µM*,-9.3,5.01µM*,-2.5%,?,.
COc1ccc(-c2cn3c(n2)sc2cc(C(=O)NCCC4=CCCCC4)ccc23)cc1,-6.8%,-11.0%,.,.,-5.0%[59 µM],-4.8%,.,.
COc1ccc(NC(=O)CSc2nnc(-c3ccoc3C)n2CCc2ccccc2)cc1,3.3%,-20.1%,4.8%,-0.1,12.1%[2.33 µM],-19.9%,.,.
Cc1cc(C)nc(SCNC(=O)c2ccccc2)n1,2.9%,6.4%,7.94µM*,3.8,10µM*,3.7%,52.7µM*,i
c1ccc(-c2ccc(-c3nc(-c4ccccn4)no3)cc2)cc1,6.9%,-10.1%,39.8µM*,-5.6,7.7%[12.7 µM],?,52.7µM*,i
c1cncc(-c2nnc(-c3cccnc3)nn2)c1,?,-11.1%,39.8µM*,-40.5*,8.91µM*,?,14.8µM*,.
Cc1ccc(NC(=O)C2CCCN(c3nnc(-n4c(C)ccc4C)s3)C2)cc1Cl (stereo not drawn),?,-27.5%,.,.,-1.3%[59 µM],-15.2%,.,.
CC(=O)O[C@H]1C(=O)[C@@]2(C)[C@H]([C@H](OC(=O)c3ccccc3)[C@]3(O)C[C@H](OC(=O)[C@H](O)C(NC(=O)c4ccccc4)c4ccccc4)C(C)=C1C3(C)C)[C@]1(OC(C)=O)CO[C@@H]1C[C@@H]2O (stereo partly drawn),-12.2%,-18.4%,10µM*,-0.2,12.2%[12.7 µM],?,29.6µM*,i
N#CCCn1cnc2c1NC=NC2Cl (stereo not drawn),5.2%,-0.4%,18.5%,0.9,.,-3.1%,.,.
O=C(O)c1ccnc(SCC(=O)c2ccccc2)c1,0.0%,15.9%,3.55µM*,14.4,22.4µM*,3.8%,52.7µM*,.
CCCn1nc(C(=O)OCC(=O)NC(C)c2ccccc2)c2ccccc2c1=O (stereo not drawn),-2.3%,-8.1%,-10.6%,1.5,-30.1%,0.1%,.,.
COc1ccc(N2CCN(C(=O)c3cc(S(=O)(=O)N4CCCCCC4)cn3C)CC2)cc1,13.4%,-5.3%,.,.,?,2.9%,.,.
O=C(c1cccs1)N1CCN(c2nc3c(F)cc(F)cc3s2)CC1,.,.,.,.,-3.2%[0.501 µM],.,.,.
Cc1noc(/C=C/c2cccs2)c1S(=O)(=O)N1CCC(C(=O)Nc2ccc(F)c(Cl)c2)CC1,?,?,.,.,-3.0%[59 µM],4.2%,.,.
CC1CCC2C(=O)OC(CN=[N+]=[N-])CN2C1c1ccc(Br)cc1 (stereo not drawn),1.6%[11.6 µM],-16.4%[11.6 µM],0.7%,1.3,.,-12.1%[11.5 µM],.,.

# Compound activity deposited in PubChem BioAssay by National Center for Advancing Translational Sciences (NCATS).
